From PubChem BioAssay (NCATS)
Results filed as inconclusive are left out. Active and inactive are the calls of the source. The call rests on the fitted dose curve; in most records, active means well fitted inhibition curve with a large enough effect; inconclusive means small, poorly fitted or top-dose-only effect; inactive means flat fitted curve, though single readings scatter.

Tested on: CP291
Assay: qHTS profiling for inhibitors of Plasmodium falciparum proliferation (AID 504749); further: nearly all actives have a fitted effect of over 60% in size;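 on activity, negative = inhibition: 0% = DMSO vehicle and full inhibition = artemisinin control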
Conditions: P. falciparum in erythrocytes, SYBR Green DNA, 72 h; series mostly up to 28.7 µM; activity, negative = inhibition: at the top concentration
How it was run: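 P. falciparum-infected erythrocytes (0.3% parasitemia, 2.5% hematocrit final) were exposed to compounds for 72 h at 37 C in 5% CO2, then lysed with SYBR Green buffer overnight at room temperature; parasite DNA fluorescence was normalized to artemisinin and DMSO controls.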
Potency means the concentration at half of the fitted maximal effect.

activity, negative = inhibition, inactive:
CCCCCCCCCCCCCCCC(=O)OC[C@H](O)[C@H]1OC[C@@H](O)[C@@H]1O -5.95%
C[C@H]1OC(OC2C(O)[C@@H](O)C(OC3C(O)[C@@H](O)C(O)O[C@@H]3CO)O[C@@H]2CO)[C@H](O)C(O)C1N[C@H]1C=C(CO)[C@@H](O)[C@H](O)C1O (stereo not given in full) -9.7%
CCN(CC)CC(=O)Nc1c(C)cc(C)cc1C -10.2%
CC(=O)N[C@H]1[C@H](O[C@@H]2c3ccc(c(Cl)c3)Oc3cc4cc(c3O[C@@H]3O[C@H](CO)[C@@H](O)[C@H](O)C3C)Oc3ccc(cc3Cl)C[C@H]3NC(=O)[C@@H](N)c5ccc(O)c(c5)Oc5cc(O)cc(c5)[C@H](NC3=O)C(=O)N[C@H]4C(=O)N[C@H]3C(=O)N[C@@H]2C(=O)N[C@@H](C(=O)O)c2cc(O)cc(O[C@H]4O[C@H](CO)[C@@H](O)C(O)[C@@H]4O)c2-c2cc3ccc2O)O[C@H](CO)[C@@H](O)[C@@H]1O (stereo not given in full) 0.142% [at 12.8 µM]
NC(=O)c1ncn(C2OC(CO)C(O)C2O)c1N (stereo not given) -4.38%
CC1(Cn2ccnn2)[C@H](C(=O)O)N2C(=O)C[C@H]2S1(=O)=O (stereo not given in full) -20.2%
CN(C)CC/C=C1\c2ccccc2COc2ccc(CC(=O)O)cc21 -1.14%
CCCC(=O)O[C@]1(C(=O)COC(C)=O)CC[C@H]2C3C[C@H](F)C4=CC(=O)C=CC4(C)[C@@]3(F)[C@@H](O)CC21C (stereo not given in full) 7.52%
OCCN1CC(O)C(O)C(O)C1CO (stereo not given) -4.36%
CC(CCC(=O)O)C1CCC2C3C(=O)C[C@@H]4CC(=O)CC[C@@]4(C)C3CC(=O)[C@]12C (stereo not given in full) -7.09%
O=C(OC[C@@H]1O[C@@](O)(COC(=O)c2cccnc2)[C@H](OC(=O)c2cccnc2)[C@H]1OC(=O)c1cccnc1)c1cccnc1 -2.47%
O=[N+]([O-])O[C@H]1CO[C@H]2[C@@H]1OC[C@H]2O -0.509%
COc1cccc(OC)c1C(=O)NC1C(=O)N2C1SC(C)(C)C2C(=O)O (stereo not given) 0.859%
NC[C@@H]1O[C@H](OC2[C@@H](CO)O[C@@H](OC3[C@H](O)[C@H](N)C[C@H](N)[C@H]3OC3O[C@H](CO)[C@@H](O)[C@H](O)[C@@H]3N)[C@H]2O)C(N)[C@H](O)[C@@H]1O (stereo not given in full) -0.751%
Cc1ccc(S(=O)(=O)NC(=O)NC(C)Cc2ccccc2)cc1 (stereo not given) 1.84%
OCCOC[C@H]1O[C@H](OCCO)[C@H](OCCO)[C@@H](OCCO)[C@@H]1OCCO (tested in a mixture with another compound) -2.15%
C[S+](C)CC[C@H](N)C(=O)O 2.48%
CC[C@@H]1/C=C(\C)C[C@H](C)C[C@H](OC)[C@H]2O[C@@](O)(C(=O)C(=O)N3CCCC[C@H]3C(=O)O[C@H](/C(C)=C/[C@@H]3CC[C@H](Cl)[C@H](OC)C3)[C@H](C)[C@@H](O)CC1=O)[C@H](C)C[C@@H]2OC -1.83%
NC(=O)C1CC2(NC(=O)NC2=O)c2cc(F)ccc2O1 (stereo not given) 5.24%
CN1[C@@H]2CC[C@@H]1CC(OC(=O)[C@H](CO)c1ccccc1)C2 (stereo not given in full) -2.42%
CCCCCCCCCCCC(=O)OCC(O)C1OCC(O)C1O (stereo not given) 2.3%
C/C1=C2/[N-]C(C(CC(N)=O)[C@@]2(C)CCC(=O)NCC(C)OP(=O)([O-])O[C@H]2[C@@H](O)[C@@H](n3cnc4cc(C)c(C)cc43)O[C@@H]2CO)[C@]2(C)N=C(/C(C)=C3N=C(/C=C4N=C1C(CCC(N)=O)C\4(C)C)[C@@H](CCC(N)=O)[C@]\3(C)CC(N)=O)[C@@H](CCC(N)=O)[C@]2(C)CC(N)=O.CC(=O)O.[Co] (stereo not given in full) -9.67%
CC1(C)OC[C@@H]2O[C@@]3(C(=O)O)OC(C)(C)O[C@@H]3[C@@H]2O1 -7.89%
Cc1ccccc1N1C(=O)c2cc(N)ccc2N/C1=C\F -8.78%
O=C1C(I)=CC(=C(c2cc(I)c(O)c(I)c2)c2ccccc2C(=O)O)C=C1I -3.64%
NC(=O)NC(CCC(=O)O)C(=O)O (stereo not given) 0.796%
CC(=O)OCC(=O)[C@@]1(O)CCC2C3C[C@H](C)C4=CC(=O)C=CC4(C)C3C(O)CC21C (stereo not given in full) 0.127%
CC1(C)C2CC[C@]1(C)[C@@H](O)C2 -1.38%
OCC1O[C@H](Oc2ccc(O)cc2)C(O)C(O)C1O (stereo not given in full) -7.19%
Nc1nc(F)nc2c1ncn2[C@@H]1O[C@H](CO)[C@@H](O)[C@H]1O 1.51%
CC1OC(OC2CCC3(C)C(CCC4C3CC(O)C3(C)C(C5=CC(=O)OC5)CCC43O)C2)CC(O)C1OC1CC(O)C(OC2CC(O)C(OC3OC(CO)C(O)C(O)C3O)C(C)O2)C(C)O1 (stereo not given) 0.356%
CC1OC(OCC2OC(Oc3c(-c4ccc(OCCO)c(OCCO)c4)oc4cc(OCCO)cc(O)c4c3=O)C(O)C(O)C2O)[C@@H](O)C(O)C1O (stereo not given in full) 2.1%

Potency, active:
CCCCC(=O)OCC(=O)[C@]1(O)Cc2c(O)c3c(c(O)c2[C@H](OC2CC(NC(=O)C(F)(F)F)C(O)C(C)O2)C1)C(=O)c1c(OC)cccc1C3=O (stereo not given in full) 4260 nM
C[C@H]1[C@@H](OC(=O)CCC(=O)O)OC2OC3(C)CC[C@H]4[C@H](C)CC[C@@H]1[C@@]24OO3 (stereo not given in full) 4.3 nM
COc1cc2c(cc1O)CCN[C@@]21CS[C@H]2c3c(OC(C)=O)c(C)c4c(c3C(COC1=O)N1C2C2c3c(cc(C)c(OC)c3O)CC([C@@H]1O)N2C)OCO4 (stereo not given in full) 0.4 nM
C[n+]1c2cc(N)ccc2cc2ccc(N)cc21 1200 nM
CC[C@@]1(O)C[C@H](O[C@H]2C[C@@H](N(C)C)[C@@H](O[C@H]3C[C@@H](O)[C@@H](O[C@H]4CCC(=O)[C@@H](C)O4)[C@@H](C)O3)[C@@H](C)O2)c2c(cc3c(c2O)C(=O)c2c(O)cccc2C3=O)[C@H]1C(=O)OC 849 nM
CCC(C(=O)O)C1OC(C(C)C(O)C(C)C(=O)C(CC)C2OC3(C=CC(O)C4(CCC(C)(C5CCC(O)(CC)C(C)O5)O4)O3)C(C)CC2C)C(C)CC1C (stereo not given) 60.1 nM
COC1CC2CCC(C)[C@](O)(O2)C(=O)C(=O)N2CCCCC2C(=O)OC(C(C)CC2CCC(O)C(OC)C2)CC(=O)C(C)/C=C(/C)C(O)C(OC)C(=O)C(C)CC(C)C=CC=C/C=C\1C (stereo not given in full) 4780 nM
CN[C@H](C)CCC=C(C)C 953 nM
